Assay results reported in PubChem BioAssay (NCI).
This is part of a sample that, as a whole, favours compounds with a hit. Of some 83,000 tested, about 20% had one in any assay.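 Plates (96-well) were seeded with cells, treated with compound at one concentration, and incubated for 48 hours before percent growth was determined.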

Assays:
Experiment in all cases: NCI-60 one-dose screen, 48 h (100 = growth as untreated, 0 = no growth, -100 = all killed); active means growth percent below 10; inactive means the rest
HCT-15 colon = settings: 10 µM unless noted
HT29 colon = settings: 10 µM unless noted
SNB-75 CNS = settings: 10 µM unless noted
SNB-19 CNS = settings: 10 µM unless noted
U251 CNS = settings: 10 µM unless noted
PC-3 prostate = settings: 10 µM unless noted
SK-MEL-5 melanoma = settings: 10 µM unless noted
UACC-62 melanoma = settings: 10 µM unless noted
LOX IMVI melanoma = settings: 10 µM
SK-MEL-28 melanoma = settings: 10 µM unless noted
SN12C renal = settings: 10 µM unless noted
UO-31 renal = settings: 10 µM unless noted
TK-10 renal = settings: 10 µM unless noted
ACHN renal = settings: 10 µM unless noted
CAKI-1 renal = settings: 10 µM unless noted
A498 renal = settings: 10 µM unless noted
CCRF-CEM leukemia = settings: 10 µM unless noted
MOLT-4 leukemia = settings: 10 µM unless noted
EKVX NSCLC = settings: 10 µM unless noted
SK-MEL-2 melanoma = settings: 10 µM unless noted

Measured: growth

Cc1cccnc1NC1OC(=O)c2ccccc21 (stereo unspecified)
inactive: HCT-15 colon 96.7% | HT29 colon 104% | SNB-75 CNS 96.5% | SNB-19 CNS 101% | U251 CNS 101% | PC-3 prostate 114% | SK-MEL-5 melanoma 105% | UACC-62 melanoma 96.6% | LOX IMVI melanoma 94.9% | SK-MEL-28 melanoma 112% | SN12C renal 105% | UO-31 renal 85.8% | TK-10 renal 97% | ACHN renal 103% | CAKI-1 renal 99.5% | A498 renal 94.7% | CCRF-CEM leukemia 104% | MOLT-4 leukemia 99.3%

CC(CCC#N)(CCC#N)C(=O)c1ccccc1
inactive: HCT-15 colon 100% | HT29 colon 103% | SNB-75 CNS 96.7% | SNB-19 CNS 102% | U251 CNS 109% | PC-3 prostate 87.8% | SK-MEL-5 melanoma 109% | UACC-62 melanoma 104% | LOX IMVI melanoma 100% | SK-MEL-28 melanoma 119% | EKVX NSCLC 115% | SN12C renal 102% | UO-31 renal 77.1% | TK-10 renal 106% | ACHN renal 114% | CAKI-1 renal 112% | A498 renal 89.9% | CCRF-CEM leukemia 93.3% | MOLT-4 leukemia 97.8%

COc1ccc(/C=N/NC(=O)COCC(=O)N/N=C/c2ccc(OC)cc2)cc1
inactive: HCT-15 colon 97.8% | HT29 colon 130% | SNB-75 CNS 88.6% | SNB-19 CNS 110% | U251 CNS 96.2% | PC-3 prostate 88.8% | SK-MEL-5 melanoma 97.9% | UACC-62 melanoma 101% | LOX IMVI melanoma 102% | SK-MEL-28 melanoma 100% | SN12C renal 99% | UO-31 renal 92.5% | TK-10 renal 115% | ACHN renal 97.2% | CAKI-1 renal 98.8% | A498 renal 85.6% | CCRF-CEM leukemia 86.8% | MOLT-4 leukemia 98.3%

CCN(CC)CCN1CNC(=S)NC1
inactive: HCT-15 colon 106% | HT29 colon 104% | SNB-75 CNS 107% | SNB-19 CNS 104% | U251 CNS 105% | PC-3 prostate 101% | SK-MEL-5 melanoma 104% | UACC-62 melanoma 105% | LOX IMVI melanoma 95.8% | SK-MEL-28 melanoma 114% | SK-MEL-2 melanoma 95.1% | SN12C renal 98.4% | UO-31 renal 83.7% | TK-10 renal 103% | CAKI-1 renal 106% | A498 renal 105% | CCRF-CEM leukemia 97.8% | MOLT-4 leukemia 97.1%

Nc1cccc2cccc(O)c12
inactive: HCT-15 colon 83% | HT29 colon 107% | SNB-75 CNS 78.5% | SNB-19 CNS 98.7% | U251 CNS 70.5% | PC-3 prostate 69.6% | SK-MEL-5 melanoma 86.9% | UACC-62 melanoma 86.4% | LOX IMVI melanoma 85.1% | SK-MEL-28 melanoma 111% | EKVX NSCLC 94.6% | SN12C renal 91% | UO-31 renal 52.8% | TK-10 renal 83.7% | CAKI-1 renal 101% | A498 renal 97.9% | CCRF-CEM leukemia 52.8% | MOLT-4 leukemia 83%

CC(=O)c1cc(O)ccc1O
inactive: HCT-15 colon 107% | HT29 colon 104% | SNB-75 CNS 103% | SNB-19 CNS 97.9% | U251 CNS 104% | PC-3 prostate 98.3% | SK-MEL-5 melanoma 113% | UACC-62 melanoma 96.6% | LOX IMVI melanoma 98.9% | SK-MEL-28 melanoma 109% | EKVX NSCLC 112% | SN12C renal 97.4% | UO-31 renal 88.9% | TK-10 renal 93.6% | ACHN renal 110% | A498 renal 90.6% | CCRF-CEM leukemia 73.7% | MOLT-4 leukemia 92.8%

Cc1ccc(NC(=O)c2ccccc2Cl)cc1
inactive: HCT-15 colon 95.3% | HT29 colon 107% | SNB-75 CNS 95.3% | SNB-19 CNS 99% | U251 CNS 118% | PC-3 prostate 89.6% | SK-MEL-5 melanoma 107% | UACC-62 melanoma 98.6% | LOX IMVI melanoma 101% | SK-MEL-28 melanoma 108% | EKVX NSCLC 105% | SN12C renal 101% | UO-31 renal 97% | TK-10 renal 115% | ACHN renal 103% | CAKI-1 renal 107% | A498 renal 79.2% | CCRF-CEM leukemia 85% | MOLT-4 leukemia 87.8%

CCOC(=O)CO
inactive: HCT-15 colon 115% | HT29 colon 107% | SNB-75 CNS 94.1% | SNB-19 CNS 105% | U251 CNS 110% | PC-3 prostate 101% | SK-MEL-5 melanoma 107% | UACC-62 melanoma 103% | LOX IMVI melanoma 107% | SK-MEL-28 melanoma 114% | EKVX NSCLC 95.6% | SN12C renal 104% | UO-31 renal 72.8% | TK-10 renal 109% | ACHN renal 109% | CAKI-1 renal 96.5% | A498 renal 97% | CCRF-CEM leukemia 102% | MOLT-4 leukemia 86.4%

Cc1ccc(OC(=O)c2ccccc2)cc1
inactive: HCT-15 colon 118% | HT29 colon 95.3% | SNB-75 CNS 108% | SNB-19 CNS 109% | U251 CNS 94.8% | PC-3 prostate 105% | SK-MEL-5 melanoma 101% | UACC-62 melanoma 112% | LOX IMVI melanoma 105% | SK-MEL-28 melanoma 120% | EKVX NSCLC 122% | SN12C renal 109% | UO-31 renal 97.2% | TK-10 renal 98.1% | ACHN renal 117% | CAKI-1 renal 114% | A498 renal 95.6% | CCRF-CEM leukemia 108% | MOLT-4 leukemia 104%
